Source: PubChem BioAssay
This is a sample that favours compounds with a hit; in the whole collection about 4.7% have one here.
D1 potentiator – human D1 dopamine receptor positive modulation; actives 0.036% (n = 360,000); HEK293 TREx D1 cells, calcium flux, dopamine EC20 potentiation; P21728; potentiation, % at 10 µM; in the data active = potentiation above about 30%; also: 0% is about no effect
Target sequence (P21728 whole entry, looked up): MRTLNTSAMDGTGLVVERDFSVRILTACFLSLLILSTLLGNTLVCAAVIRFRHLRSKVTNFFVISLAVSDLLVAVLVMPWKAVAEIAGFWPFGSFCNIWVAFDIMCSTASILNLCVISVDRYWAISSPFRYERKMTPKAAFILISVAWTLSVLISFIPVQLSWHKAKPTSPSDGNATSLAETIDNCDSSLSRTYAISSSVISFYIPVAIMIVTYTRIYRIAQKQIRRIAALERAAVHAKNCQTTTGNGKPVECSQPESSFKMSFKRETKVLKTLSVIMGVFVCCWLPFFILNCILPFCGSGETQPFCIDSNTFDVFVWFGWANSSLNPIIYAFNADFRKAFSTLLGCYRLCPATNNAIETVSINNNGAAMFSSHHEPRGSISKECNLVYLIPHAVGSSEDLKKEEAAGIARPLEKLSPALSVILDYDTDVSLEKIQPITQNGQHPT
TRHR enhancer – allosteric enhancers of human TRH receptor. P34981. TRHR cells, fluo-8 calcium fluorescence, EC20 TRH enhancement. enhancement, % at 2 µM. actives 0.66% (n = 360,000). AID 493056; in the data active = enhancement above about 30%; also: 0% is about no effect
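Enhancer read-out: after compound pinning and an initial kinetic agonist-mode read, an EC20 of TRH (10 nM final) was injected and fluo-8 calcium signal (Ex 480/Em 530) followed at 1 s/cycle for 100 cycles in TRHR-expressing cells.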
D1 antagonist – blocks dopamine activation of the human D1 receptor; P21728; HEK293 TREx D1 cells, calcium flux, dopamine EC80; hits give low values; AID 504652; actives 3.2% (n = 360,000); activity change, negative = inhibition, % at 10 µM; in the data active = activity change below about -30%; also: % is scaled to controls: 0 for no effect and ±100 for the full control effect
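Using tetracycline-induced force-coupled D1 Hek293 cells and a calcium dye, signals were followed for 180 s after compound, then for 180 s after EC80 dopamine, to detect inhibitors.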
TRHR ag – activates the human TRH receptor | P34981 | activation, % at 2 µM | actives 0.18% (n = 360,000) | TRHR cells, calcium flux fluo-8, FDSS agonist mode | AID 493084; also: 0% is about no effect
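Read-out: compound-evoked intracellular calcium rise in TRHR cells, fluo-8 dye, kinetic FDSS fluorescence at 1 s/cycle following a 10-cycle baseline. Cells cultured overnight before dye loading (30 min–1.5 h, RT).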
D1 agonist – agonists of human D1 dopamine receptor; HEK293 T-REx D1 cells, calcium flux, agonist mode; activation, % at 2 µM; actives 1% (n = 360,000); AID 504660; also: 0% is about no effect
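Agonism was scored from calcium flux recorded over 180 s (1 read/s) after pintool compound addition, following a 10-cycle baseline. Cells were inducible force-coupled HEK293 TREx D1, plated overnight at 30 C and loaded with no-wash calcium dye.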
* hit, by the source's call; . = no result shown; ! = a repeat was not active. Rule as the data show it, unless noted: active = activation above about 30%; inactive = the rest.

SMILES	D1 potentiator	TRHR enhancer	D1 antagonist	TRHR ag	D1 agonist
COc1ccc(NC(=O)NC2CCCc3ccccc32)cc1OC (centres undefined)	-4	0	-22	2	1
OC(CNCCC(c1ccccc1)c1ccccc1)COc1ccccc1 (centres undefined)	-6	7	-61*	1	11
CCOC(=O)N1CCC(Nc2c(-c3ccc(C)c(C)c3)c(=O)c2=O)CC1	-7	-1	4	-1	2
COc1cccc(N2CC(C(=O)Nc3ccc(C(=O)OC(C)C)cc3)CC2=O)c1 (centres undefined)	-7	-1	-30*	-1	17
COc1ccc(NC(=O)c2oc3ccccc3c2NC(=O)C23CC4CC(CC(C4)C2)C3)cc1	2	3	-25	1	2
COc1ccc(CNC(=O)CCCN2C(=O)CCn3nc(-c4cn(C)c5ccccc45)cc32)cc1	-1	-3	10	-1	2
Cc1ccc2oc(-c3cc(NC(=O)Cc4ccccc4)ccc3Cl)nc2c1	-3	-1	-16	3	8
Cn1ccc2c(OCC(=O)Nc3ccc(OC(F)(F)F)cc3)cccc2c1=O	-3	1	.	0	-2
Cc1ccc(Cl)cc1NC(=O)c1ccc2snnc2c1	-1	-2	-6	-1	5
O=C(CSC1=Nc2ccccc2C2=NC(CCC(=O)NC3CCCCC3)C(=O)N12)Nc1cccc(Cl)c1 (centres undefined)	-3	3	6	1	10
N#Cc1nc(NCC(F)F)c2ncn(-c3cccc(Cl)c3)c2n1	-1	0	-49*	0	0
CC(Oc1cccc(Cl)c1)C(=O)Nc1ccc(S(=O)(=O)NC2=NCCCCC2)cc1 (centres undefined)	2	7	3	1	17
CCOC(=O)c1c(C)[nH]c(C)c1S(=O)(=O)N1CCCC(C(=O)Nc2ccc(C)c(N(C)C)c2)C1 (centres undefined)	-2	0	25	0	1
Cc1ccc(CNC(=O)c2cnc(N(C)C)nc2)cc1	-1	4	-42*	-1	1
Cc1ccc(-n2c(C)cc(C=C(C#N)C#N)c2C)cc1	-4	-10	-46*	0	7
O=C(CCCc1nc2ccccc2s1)N1CCN(c2ccccc2)CC1	-14	0	-43*	-1	0
Cc1ccc(-c2nnn(CC(=O)N(CCN3CCOCC3)C(C(=O)NC(C)(C)C)c3ccc(C)o3)n2)cc1 (centres undefined)	-1	37*	2	0	1
Cc1ccc(/C=N/n2c(-c3cccc(Cl)c3)n[nH]c2=S)o1	-2	-4	-35*	0	-1
CCSc1nnc(NC(=O)c2cccc(S(=O)(=O)N(C)c3ccc(C)cc3)c2)s1	-7	-3	-54*	0	3
O=C(Cc1ccccc1)NCCN1CCCC1	-11	0	-39*	0	4
CCC(C)NC(=O)Cn1c(=O)n(-c2ccc(C)c(C)c2)c(=O)c2c3c(sc21)CCCCC3 (centres undefined)	1	2	14	1	3
Cc1ccc(S(=O)(=O)N2CCN(Cc3ccco3)CC2)c(C)c1	38*	-6	-8	0	4
Cc1ccc(CNC(=O)CSc2nc3c(sc4ccccc43)c(=O)n2CCCC(=O)NCCO)cc1	2	1	6	0	1
COCCCNC(=S)N1CCN(c2nc(-c3ccccc3)cs2)CC1	-6	1	-33*	0	8
CC(=O)Nc1nonc1-c1nnc(SCC(=O)Nc2ccc(C)c(Cl)c2)n1-c1ccccc1	0	-1	3	0	-1
COc1ccc(Cn2ccc3nc(C)c(C(=O)N4CCN(c5ccc(OC)cc5)CC4)cc3c2=O)cc1	-6	-7	-7	0	27
CCC(=O)Nc1nnc(/C=C/c2ccc(OC)cc2)s1	0	7	-48*	1	2
Nc1ncc(S(=O)(=O)NCc2cccc(Cl)c2)cn1	-4	3	7	0	1
